Measured values published in ChEMBL document CHEMBL1961873, “Compounds: GSK PKIS; Assays: Nanosyn kinase panel” (2012).

How the values were obtained:
[1] = molecular target: MAP/microtubule affinity-regulating kinase 3 (Homo sapiens) (UniProt P27448); details: at 1 µM;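 note: reported values are averaged percent inhibition of MARK3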
[2] = molecular target: T1, MAP/microtubule affinity-regulating kinase 4 (Homo sapiens) (UniProt Q96L34); details: at 0.1 µM
T1 sequence (whole entry): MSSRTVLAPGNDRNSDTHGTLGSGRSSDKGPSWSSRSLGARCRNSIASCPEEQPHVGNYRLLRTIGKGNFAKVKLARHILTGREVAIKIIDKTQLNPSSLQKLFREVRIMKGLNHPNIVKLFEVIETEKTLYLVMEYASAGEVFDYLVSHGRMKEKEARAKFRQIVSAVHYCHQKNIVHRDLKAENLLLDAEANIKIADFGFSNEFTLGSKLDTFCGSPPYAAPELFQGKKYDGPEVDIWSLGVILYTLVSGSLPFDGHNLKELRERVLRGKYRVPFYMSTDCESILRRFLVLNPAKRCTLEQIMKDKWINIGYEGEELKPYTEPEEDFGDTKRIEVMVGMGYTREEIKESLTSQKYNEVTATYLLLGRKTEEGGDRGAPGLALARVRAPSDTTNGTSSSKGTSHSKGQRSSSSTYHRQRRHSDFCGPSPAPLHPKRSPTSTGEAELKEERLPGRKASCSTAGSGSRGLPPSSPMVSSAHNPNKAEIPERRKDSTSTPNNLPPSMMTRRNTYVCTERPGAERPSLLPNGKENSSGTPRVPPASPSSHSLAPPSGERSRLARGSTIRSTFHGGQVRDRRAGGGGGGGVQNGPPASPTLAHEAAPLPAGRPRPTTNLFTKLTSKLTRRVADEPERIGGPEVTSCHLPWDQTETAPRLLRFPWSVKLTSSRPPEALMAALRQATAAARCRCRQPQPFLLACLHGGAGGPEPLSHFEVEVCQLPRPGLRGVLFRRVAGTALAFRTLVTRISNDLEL

[3] = molecular target: T1, MAP/microtubule affinity-regulating kinase 4 (Homo sapiens); details: at 1 µM
[4] = molecular target: Maternal embryonic leucine zipper kinase (Homo sapiens) (UniProt Q14680); details: at 0.1 µM
Maternal embryonic leucine zipper kinase (Homo sapiens), sequence (Q14680 whole entry, looked up): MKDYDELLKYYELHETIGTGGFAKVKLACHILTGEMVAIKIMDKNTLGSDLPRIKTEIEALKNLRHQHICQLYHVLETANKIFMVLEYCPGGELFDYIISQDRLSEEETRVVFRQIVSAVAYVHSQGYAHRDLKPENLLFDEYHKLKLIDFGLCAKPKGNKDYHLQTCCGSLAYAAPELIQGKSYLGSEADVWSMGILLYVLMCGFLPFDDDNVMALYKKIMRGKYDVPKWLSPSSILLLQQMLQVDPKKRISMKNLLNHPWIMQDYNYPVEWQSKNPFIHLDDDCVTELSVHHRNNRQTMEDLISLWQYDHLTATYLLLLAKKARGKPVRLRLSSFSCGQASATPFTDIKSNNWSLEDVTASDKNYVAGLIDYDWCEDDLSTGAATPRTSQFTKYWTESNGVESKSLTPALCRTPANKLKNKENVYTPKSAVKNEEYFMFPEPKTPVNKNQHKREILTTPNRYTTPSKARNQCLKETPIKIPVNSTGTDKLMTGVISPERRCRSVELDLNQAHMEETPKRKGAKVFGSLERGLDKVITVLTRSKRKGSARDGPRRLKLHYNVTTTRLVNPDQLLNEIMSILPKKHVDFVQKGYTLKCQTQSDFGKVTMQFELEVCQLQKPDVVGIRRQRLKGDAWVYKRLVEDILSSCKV

[5] = molecular target: Maternal embryonic leucine zipper kinase (Homo sapiens) (UniProt Q14680); details: at 1 µM
[6] = molecular target: MAP kinase-interacting serine/threonine-protein kinase 1 (Homo sapiens) (UniProt Q9BUB5); details: at 0.1 µM
MAP kinase-interacting serine/threonine-protein kinase 1 (Homo sapiens), sequence (Q9BUB5 whole entry, looked up): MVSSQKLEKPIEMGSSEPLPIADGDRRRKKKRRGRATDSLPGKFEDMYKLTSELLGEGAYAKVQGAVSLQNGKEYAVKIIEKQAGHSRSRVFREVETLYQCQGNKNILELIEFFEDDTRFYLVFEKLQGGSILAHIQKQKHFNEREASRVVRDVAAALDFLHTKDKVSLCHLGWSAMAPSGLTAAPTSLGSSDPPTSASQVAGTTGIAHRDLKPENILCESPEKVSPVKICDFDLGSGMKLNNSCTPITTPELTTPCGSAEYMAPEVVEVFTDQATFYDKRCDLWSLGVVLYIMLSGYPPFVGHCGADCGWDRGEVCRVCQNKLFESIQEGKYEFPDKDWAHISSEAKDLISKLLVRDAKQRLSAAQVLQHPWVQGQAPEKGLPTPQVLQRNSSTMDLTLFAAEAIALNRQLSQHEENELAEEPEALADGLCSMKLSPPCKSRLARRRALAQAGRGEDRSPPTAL

[7] = molecular target: MAP kinase-interacting serine/threonine-protein kinase 1 (Homo sapiens) (UniProt Q9BUB5); details: at 1 µM
[8] = molecular target: MAP kinase-interacting serine/threonine-protein kinase 2 (Homo sapiens) (UniProt Q9HBH9); details: at 0.1 µM
[9] = molecular target: MAP kinase-interacting serine/threonine-protein kinase 2 (Homo sapiens) (UniProt Q9HBH9); details: at 1 µM
[10] = molecular target: Serine/threonine-protein kinase MARK2 (Homo sapiens) (UniProt Q7KZI7); details: at 0.1 µM
Serine/threonine-protein kinase MARK2 (Homo sapiens), sequence (Q7KZI7 whole entry, the tested form may be a part): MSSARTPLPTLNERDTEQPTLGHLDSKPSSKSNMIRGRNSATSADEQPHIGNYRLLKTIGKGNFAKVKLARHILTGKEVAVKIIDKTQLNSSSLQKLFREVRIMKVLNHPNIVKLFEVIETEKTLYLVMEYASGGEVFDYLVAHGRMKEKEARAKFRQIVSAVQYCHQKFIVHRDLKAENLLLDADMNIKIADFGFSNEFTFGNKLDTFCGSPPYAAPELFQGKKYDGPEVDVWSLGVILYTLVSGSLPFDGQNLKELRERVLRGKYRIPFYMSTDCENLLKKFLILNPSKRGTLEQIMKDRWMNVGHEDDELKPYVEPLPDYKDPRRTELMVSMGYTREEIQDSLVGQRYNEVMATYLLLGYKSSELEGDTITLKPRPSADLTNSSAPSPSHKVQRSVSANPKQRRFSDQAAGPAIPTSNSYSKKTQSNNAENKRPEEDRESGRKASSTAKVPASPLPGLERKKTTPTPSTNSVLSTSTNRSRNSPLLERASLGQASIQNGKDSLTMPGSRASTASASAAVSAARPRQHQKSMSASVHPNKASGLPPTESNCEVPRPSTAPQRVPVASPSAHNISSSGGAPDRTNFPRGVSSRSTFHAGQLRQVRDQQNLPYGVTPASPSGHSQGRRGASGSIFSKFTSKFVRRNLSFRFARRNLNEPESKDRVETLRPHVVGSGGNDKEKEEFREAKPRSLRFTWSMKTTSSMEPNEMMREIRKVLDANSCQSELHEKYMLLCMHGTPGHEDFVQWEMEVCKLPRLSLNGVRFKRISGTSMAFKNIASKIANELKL

[11] = molecular target: Serine/threonine-protein kinase MARK2 (Homo sapiens) (UniProt Q7KZI7); details: at 1 µM
[12] = molecular target: PAS domain-containing serine/threonine-protein kinase (Homo sapiens) (UniProt Q96RG2); details: at 0.1 µM
PAS domain-containing serine/threonine-protein kinase (Homo sapiens), sequence (Q96RG2 whole entry, the tested form may be a part, canonical isoform): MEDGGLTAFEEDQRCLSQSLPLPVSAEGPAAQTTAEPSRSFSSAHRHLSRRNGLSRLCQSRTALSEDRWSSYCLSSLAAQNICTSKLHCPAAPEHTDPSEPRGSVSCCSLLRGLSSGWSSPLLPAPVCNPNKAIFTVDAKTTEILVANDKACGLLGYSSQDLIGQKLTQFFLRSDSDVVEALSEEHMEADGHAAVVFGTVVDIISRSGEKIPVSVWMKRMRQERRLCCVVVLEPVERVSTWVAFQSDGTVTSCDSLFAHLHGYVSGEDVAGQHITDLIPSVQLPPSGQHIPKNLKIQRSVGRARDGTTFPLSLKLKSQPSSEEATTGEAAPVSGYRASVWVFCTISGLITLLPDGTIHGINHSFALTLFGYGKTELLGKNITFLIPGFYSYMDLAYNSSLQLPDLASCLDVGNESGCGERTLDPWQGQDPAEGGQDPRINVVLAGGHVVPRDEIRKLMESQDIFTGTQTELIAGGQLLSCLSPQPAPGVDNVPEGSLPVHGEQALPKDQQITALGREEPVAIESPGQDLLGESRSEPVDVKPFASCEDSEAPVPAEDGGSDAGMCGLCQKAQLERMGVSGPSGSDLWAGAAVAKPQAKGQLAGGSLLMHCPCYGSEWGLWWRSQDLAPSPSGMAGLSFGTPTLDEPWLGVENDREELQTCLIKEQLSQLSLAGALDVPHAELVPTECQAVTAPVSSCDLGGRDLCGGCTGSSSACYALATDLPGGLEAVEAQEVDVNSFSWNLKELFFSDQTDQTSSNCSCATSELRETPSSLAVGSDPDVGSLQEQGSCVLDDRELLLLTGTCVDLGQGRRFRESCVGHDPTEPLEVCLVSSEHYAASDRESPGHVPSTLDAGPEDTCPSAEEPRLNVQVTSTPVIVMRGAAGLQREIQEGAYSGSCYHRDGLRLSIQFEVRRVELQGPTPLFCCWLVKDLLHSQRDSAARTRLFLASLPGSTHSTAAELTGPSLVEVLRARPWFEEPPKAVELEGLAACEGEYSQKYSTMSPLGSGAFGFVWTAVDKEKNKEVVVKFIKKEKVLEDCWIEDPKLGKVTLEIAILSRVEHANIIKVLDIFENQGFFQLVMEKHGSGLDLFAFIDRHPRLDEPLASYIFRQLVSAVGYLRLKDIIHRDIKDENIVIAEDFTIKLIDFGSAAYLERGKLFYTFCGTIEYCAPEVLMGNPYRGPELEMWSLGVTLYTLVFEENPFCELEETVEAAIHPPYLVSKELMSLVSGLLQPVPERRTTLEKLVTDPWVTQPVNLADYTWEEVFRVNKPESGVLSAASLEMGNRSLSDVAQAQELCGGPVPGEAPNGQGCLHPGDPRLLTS

[13] = molecular target: PAS domain-containing serine/threonine-protein kinase (Homo sapiens) (UniProt Q96RG2); details: at 1 µM
[14] = molecular target: Phosphorylase b kinase gamma catalytic chain, skeletal muscle/heart isoform (Homo sapiens) (UniProt Q16816); details: at 0.1 µM
Phosphorylase b kinase gamma catalytic chain, skeletal muscle/heart isoform (Homo sapiens), sequence (Q16816 whole entry, looked up, canonical isoform): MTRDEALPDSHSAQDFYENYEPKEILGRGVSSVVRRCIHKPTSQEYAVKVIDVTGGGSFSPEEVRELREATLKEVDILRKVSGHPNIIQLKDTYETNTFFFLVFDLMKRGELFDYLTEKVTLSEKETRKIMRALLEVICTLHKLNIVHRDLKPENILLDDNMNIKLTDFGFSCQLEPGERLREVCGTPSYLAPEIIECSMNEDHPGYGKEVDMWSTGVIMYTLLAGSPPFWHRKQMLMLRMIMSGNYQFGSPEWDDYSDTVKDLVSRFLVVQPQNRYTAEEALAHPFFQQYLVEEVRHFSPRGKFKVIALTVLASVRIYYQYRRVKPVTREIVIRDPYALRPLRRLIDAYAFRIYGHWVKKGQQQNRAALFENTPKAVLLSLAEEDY

[15] = molecular target: Phosphorylase b kinase gamma catalytic chain, skeletal muscle/heart isoform (Homo sapiens) (UniProt Q16816); details: at 1 µM
[16] = molecular target: T2, Phosphorylase b kinase gamma catalytic chain, liver/testis isoform (Homo sapiens) (UniProt P15735); details: at 0.1 µM
T2 sequence (whole entry): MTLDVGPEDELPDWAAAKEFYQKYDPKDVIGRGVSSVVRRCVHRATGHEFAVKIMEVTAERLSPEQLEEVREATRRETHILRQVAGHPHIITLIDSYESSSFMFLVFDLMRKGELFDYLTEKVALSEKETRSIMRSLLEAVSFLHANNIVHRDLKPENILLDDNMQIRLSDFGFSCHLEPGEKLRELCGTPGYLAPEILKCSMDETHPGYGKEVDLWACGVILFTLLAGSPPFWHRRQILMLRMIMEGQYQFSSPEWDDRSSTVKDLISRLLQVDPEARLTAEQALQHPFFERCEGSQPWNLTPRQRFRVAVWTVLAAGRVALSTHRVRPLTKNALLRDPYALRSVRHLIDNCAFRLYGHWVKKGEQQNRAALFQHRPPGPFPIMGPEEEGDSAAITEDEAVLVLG

[17] = molecular target: T2, Phosphorylase b kinase gamma catalytic chain, liver/testis isoform (Homo sapiens); details: at 1 µM
[18] = molecular target: Serine/threonine-protein kinase pim-1 (Homo sapiens) (UniProt P11309); details: at 0.1 µM
Serine/threonine-protein kinase pim-1 (Homo sapiens), sequence (P11309 whole entry, looked up): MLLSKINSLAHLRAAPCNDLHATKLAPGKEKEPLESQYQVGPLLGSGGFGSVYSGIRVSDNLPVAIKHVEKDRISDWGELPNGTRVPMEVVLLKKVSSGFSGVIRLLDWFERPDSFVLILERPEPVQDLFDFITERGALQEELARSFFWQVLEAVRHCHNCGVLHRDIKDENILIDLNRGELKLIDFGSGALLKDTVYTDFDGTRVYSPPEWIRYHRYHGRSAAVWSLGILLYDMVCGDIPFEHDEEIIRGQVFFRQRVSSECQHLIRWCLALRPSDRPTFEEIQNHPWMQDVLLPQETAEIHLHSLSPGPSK

[19] = molecular target: Serine/threonine-protein kinase pim-1 (Homo sapiens) (UniProt P11309); details: at 1 µM
[20] = molecular target: Serine/threonine-protein kinase pim-2 (Homo sapiens) (UniProt Q9P1W9); details: at 0.1 µM;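 note: reported value is the mean percent inhibition of PIM2, measured in the GSK PKIS kinase inhibitor set screen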
Serine/threonine-protein kinase pim-2 (Homo sapiens), sequence (Q9P1W9 whole entry, looked up): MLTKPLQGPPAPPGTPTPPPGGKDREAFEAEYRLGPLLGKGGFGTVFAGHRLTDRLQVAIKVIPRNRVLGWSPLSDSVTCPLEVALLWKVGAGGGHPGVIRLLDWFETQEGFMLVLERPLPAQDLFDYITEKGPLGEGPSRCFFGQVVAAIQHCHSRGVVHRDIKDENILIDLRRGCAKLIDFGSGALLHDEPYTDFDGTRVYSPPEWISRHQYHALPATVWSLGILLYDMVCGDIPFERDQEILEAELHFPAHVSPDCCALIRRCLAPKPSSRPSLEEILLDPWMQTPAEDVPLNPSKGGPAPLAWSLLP

MAP/microtubule affinity-regulating kinase 3 (Homo sapiens), sequence (P27448 whole entry, looked up): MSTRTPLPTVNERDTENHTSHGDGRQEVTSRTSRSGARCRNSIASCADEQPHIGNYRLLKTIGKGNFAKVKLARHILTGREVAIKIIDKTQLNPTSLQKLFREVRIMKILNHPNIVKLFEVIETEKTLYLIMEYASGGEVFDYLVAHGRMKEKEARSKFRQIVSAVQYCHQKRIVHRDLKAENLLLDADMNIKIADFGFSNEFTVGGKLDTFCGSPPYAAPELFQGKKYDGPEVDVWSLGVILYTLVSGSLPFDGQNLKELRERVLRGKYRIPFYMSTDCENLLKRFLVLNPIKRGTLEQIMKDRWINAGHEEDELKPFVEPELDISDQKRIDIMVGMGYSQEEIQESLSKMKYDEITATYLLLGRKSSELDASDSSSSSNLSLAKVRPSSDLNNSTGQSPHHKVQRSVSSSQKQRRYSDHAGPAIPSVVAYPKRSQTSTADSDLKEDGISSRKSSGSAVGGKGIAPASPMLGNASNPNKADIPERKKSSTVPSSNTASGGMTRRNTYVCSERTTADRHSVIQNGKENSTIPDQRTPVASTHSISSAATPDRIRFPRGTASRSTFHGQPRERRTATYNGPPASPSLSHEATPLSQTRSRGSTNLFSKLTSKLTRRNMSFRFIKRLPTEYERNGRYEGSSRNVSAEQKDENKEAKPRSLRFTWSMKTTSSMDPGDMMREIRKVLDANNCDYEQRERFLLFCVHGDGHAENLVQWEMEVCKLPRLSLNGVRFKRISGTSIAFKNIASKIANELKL

SMILES	inhibition [1]	inhibition [2]	inhibition [3]	inhibition [4]	inhibition [5]	inhibition [6]	inhibition [7]	inhibition [8]	inhibition [9]	inhibition [10]	inhibition [11]	inhibition [12]	inhibition [13]	inhibition [14]	inhibition [15]	inhibition [16]	inhibition [17]	inhibition [18]	inhibition [19]	inhibition [20]
COc1cccc(-n2ncc3c(N/N=C/c4ccc(F)cc4)ncnc32)c1	6.87%	1.23%	2.4%	2.6%	5.51%	4.58%	17.5%	4.13%	13.3%	1.91%	1.76%	0.08%	0.35%	2.66%	5.43%	5.34%	6.87%	1.15%	1.15%	-0.5%
CCn1c(-c2nonc2N)nc2c(C#CC(C)(C)O)nc(OC[C@H](N)c3ccccc3)cc21	35.4%	1.25%	18.4%	17.7%	82.1%	1.77%	2.97%	3.54%	2.92%	1.39%	18.1%	-0.65%	8.04%	2.23%	-1.37%	2.76%	5.27%	1.54%	3.63%	0.71%
CNC(=O)c1cncc(/C=C/c2ccccc2Cl)c1	-4.55%	-0.44%	2.25%	0.11%	-3.52%	4.17%	23.1%	6.83%	17.6%	1.5%	0.58%	1.8%	4.02%	-1.06%	2.44%	1.88%	5.64%	0.54%	0.89%	0.13%
Nc1ncc(-c2cccc(S(N)(=O)=O)c2)c2scc(-c3ccc(F)c(Cl)c3)c12	5.19%	3.07%	5.58%	5.13%	2.9%	3.42%	4.48%	1.7%	6.22%	0.24%	2.5%	0.62%	1.05%	4.52%	5.24%	6.23%	6.66%	0.81%	0.67%	0.52%
c1ccc(COc2ccc(Nc3ncnc4ccc(-c5ccco5)cc34)cc2)cc1	3.2%	0.96%	1.77%	0.14%	-3.64%	1.35%	5.5%	2.49%	8.27%	-1.72%	1.38%	0.95%	1.6%	4.05%	5.22%	1.07%	2.25%	-1.26%	0.42%	0.63%
NC(=O)c1sc(-n2cnc3ccc(C(F)(F)F)cc32)cc1OCc1ccccc1Br	11.5%	1.2%	2.56%	2.87%	7.71%	2.89%	5.77%	1.04%	3.71%	-0.38%	-0.94%	-1.22%	-1.68%	4.21%	7.92%	5.06%	4.43%	-0.41%	2.03%	-0.42%
N#Cc1c(NC(=O)CN2CCOCC2)sc2c1CCCC2	5.29%	1.24%	1.29%	3.07%	1.6%	3.42%	6.68%	1.2%	6.58%	1.3%	1.25%	0.47%	0.86%	6%	9.65%	5.37%	6.47%	0.03%	0.16%	0.29%
O=C(O[C@H]1CN[C@H](C#Cc2cc3ncnc(Nc4ccc(Cc5ccccc5)cc4)c3s2)C1)N1CCOCC1	2.78%	1.7%	0.44%	0.46%	-1.31%	2.67%	7.67%	9.26%	48.1%	-0.11%	0.4%	0.94%	0.47%	3.11%	3.13%	3.27%	2.45%	1.81%	0.55%	0.21%
COC(=O)Nc1nc2ccc(S(=O)(=O)c3ccc(NC(=O)Nc4cc(C(F)(F)F)ccc4F)cc3)cc2[nH]1	0.83%	1.2%	1.06%	1.64%	4.33%	1.27%	1.87%	1%	0.01%	-2.72%	1.75%	0.31%	-0.77%	1.75%	1.03%	2.73%	0.31%	0.78%	1.71%	-0.06%
COc1cc2ncn(-c3cc(OCc4ccccc4C(F)(F)F)c(C(=O)N(C)C)s3)c2cc1OC	3.36%	-0.78%	0.92%	2.15%	1.97%	0.52%	3.31%	-0.13%	2.71%	-2.4%	-0.58%	-1.08%	0.41%	-0.58%	1.87%	-1.54%	-0.32%	0.36%	-0.31%	-0.26%
CCn1c(-c2nonc2N)nc2c(C#CC(C)(C)O)ncc(OC3CCNCC3)c21	77.7%	14%	62.1%	21.2%	76.4%	1.74%	2.25%	2.54%	2.87%	19.3%	62.2%	-0.02%	13.1%	1.52%	3.09%	4.06%	3.58%	2.62%	24.1%	1.16%
COC(=O)c1sc(-n2cnc3cc(OC)c(OC)cc32)cc1OCc1ccccc1C(F)(F)F	3.04%	2.41%	4.85%	4.31%	12.6%	3.55%	3.3%	0.22%	-0.04%	-1.89%	2.26%	-1.52%	-2.77%	4.45%	5.4%	4.03%	0.9%	0.49%	1%	0.49%
CCn1c(-c2nonc2N)nc2cnc(Oc3cccc(NC(=O)c4ccc(N(C)C)cc4)c3)cc21	12.2%	0.81%	3.87%	8.41%	44.2%	2.31%	11.5%	3.41%	27.8%	0.56%	11%	-0.49%	1.54%	-0.31%	2.21%	1.21%	-0.74%	0.69%	8.74%	-0.19%
